For 13 molecules, growth results are on record in PubChem BioAssay (NCI).

About 83,000 compounds went through this panel and 20% of them were active in at least one assay; those are over-represented in the sample as a whole.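 Negative percent growth values reflect cell death: -40 means 40% of the cells present at the start died, and -100 means all died.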 Values without a mark were called inactive. Active and inactive are the calls of the source. How the source made its calls: active means growth percent below 10; inactive means the rest.

Test systems include SK-MEL-2 melanoma; EKVX NSCLC; SN12C renal; UO-31 renal; TK-10 renal; ACHN renal; CAKI-1 renal; A498 renal; CCRF-CEM leukemia; MOLT-4 leukemia.
What all share (assay): NCI-60 one-dose screen, 48 h (100 = growth as untreated, 0 = no growth, -100 = all killed)
What all share (conditions): 10 µM unless noted

As to `C/C(=C(/c1ccc(O)cc1)c1ccc(OCCN2CCCC2)cc1)c1ccccc1`, the growth with SK-MEL-2 melanoma was 63.1%; in the assay with EKVX NSCLC, 62.5%; in the assay with SN12C renal, 72.4%; in the assay with UO-31 renal, 55.3%; in the assay with TK-10 renal, 79.6%; in the assay on ACHN renal, 68.5%. The growth was 65.1% with CAKI-1 renal, 80.5% in the assay with A498 renal, 60.7% with CCRF-CEM leukemia and -1.64% (active) in the assay with MOLT-4 leukemia.
`CCCCCCCCCCCCCC(=O)C(C)N` (stereo not given): the growth is 72.5% in the assay on SK-MEL-2 melanoma; 5.65% (active) in the assay on EKVX NSCLC; 5.02% (active) in the assay on SN12C renal; 64.9% in the assay with UO-31 renal; 48.5% with TK-10 renal; 39.2% in the assay on ACHN renal. Also, the growth with CAKI-1 renal is 77.6%; in the assay on A498 renal, 11.3%; with CCRF-CEM leukemia, 60.2%; in the assay on MOLT-4 leukemia, 46.8%.
On to `CCCCOc1ccc(NC(=O)n2nc(NC(C)=O)c3cc(NC(C)=O)ccc32)cc1`, for which the growth with SK-MEL-2 melanoma was 95%; with EKVX NSCLC, 68.7%; in the assay on SN12C renal it was 92.2%; with UO-31 renal, 80.9%; in the assay on TK-10 renal, 89.9%; with ACHN renal, 95.3%. For the same molecule, the growth with CAKI-1 renal is 89.2%; in the assay on A498 renal it was 105%; in the assay on CCRF-CEM leukemia it was 62.1%; in the assay with MOLT-4 leukemia, 52%.
In the case of `COc1ccc2nc3cc(Cl)ccc3c(NCCNCC(O)CO)c2c1` (stereo not given), the growth with SK-MEL-2 melanoma is 27.9%; with EKVX NSCLC, 42%; with SN12C renal, 5.37% (active); in the assay on UO-31 renal it was 48.9%; with TK-10 renal it was 32.3%; in the assay with ACHN renal it was 26.8%. The growth in the assay on CAKI-1 renal is 71.9%; in the assay on A498 renal, 8.45% (active); with CCRF-CEM leukemia, 25%; with MOLT-4 leukemia, 12.7%.
`Cc1ccc2c(c1)C(=O)/C(=C/c1ccc(OCC(=O)c3ccccc3)cc1)O2`: the growth with SK-MEL-2 melanoma is 77.8%; in the assay on EKVX NSCLC, 90.2%; with SN12C renal, 98.6%; in the assay with UO-31 renal it was 85.5%; in the assay with TK-10 renal it was 127%; in the assay with ACHN renal, 100%. Also, the growth with CAKI-1 renal is 103%; in the assay with A498 renal, 98.3%; in the assay with CCRF-CEM leukemia, 151%; with MOLT-4 leukemia, 33.2%.
As to `Oc1cccc(Nc2nccc(-c3ccc4ccccc4c3)n2)c1`, the growth in the assay on SK-MEL-2 melanoma was 14.5%; in the assay on EKVX NSCLC, 50.5%; in the assay on SN12C renal, 33.8%; in the assay on UO-31 renal it was 34%; with TK-10 renal it was 62%; in the assay on ACHN renal it was 37.6%. Besides, the growth was 24% in the assay on CAKI-1 renal, 71.2% in the assay on A498 renal, 6.6% (active) in the assay on CCRF-CEM leukemia and 23.5% in the assay with MOLT-4 leukemia.
`S=c1[nH]nc(CSc2ncnc3c2c(-c2ccccc2)cn3-c2ccc(Cl)cc2)o1`: the growth with SK-MEL-2 melanoma is 105%; in the assay on EKVX NSCLC, 92%; with SN12C renal, 92.8%; in the assay with UO-31 renal it was 73%; in the assay with TK-10 renal it was 114%; in the assay on ACHN renal, 92.7%. Moreover, the growth was 76.2% in the assay with CAKI-1 renal, 94.7% in the assay with A498 renal, 90.2% in the assay with CCRF-CEM leukemia and 98.1% with MOLT-4 leukemia.
In the case of `Oc1c(Cl)cc(Cl)cc1CNc1nccnn1`, the growth in the assay with SK-MEL-2 melanoma is 115%; in the assay on EKVX NSCLC, 94.4%; with SN12C renal it was 90.4%; in the assay with UO-31 renal, 93.5%; in the assay on TK-10 renal, 113%; in the assay with ACHN renal, 99.8%. Also, the growth in the assay on CAKI-1 renal was 89.6%; with A498 renal, 88.7%; with CCRF-CEM leukemia, 111%; in the assay on MOLT-4 leukemia it was 101%.
As to `CC1CN(Cc2ccco2)C(=S)N(c2ccccc2)C1=O` (stereo not given), the growth is 108% with SK-MEL-2 melanoma; 84.2% with EKVX NSCLC; 92% with SN12C renal; 89.6% in the assay with UO-31 renal; 100% with TK-10 renal; 93.8% in the assay on ACHN renal. Also, the growth in the assay on CAKI-1 renal is 60.4%; in the assay with A498 renal it was 100%; in the assay with CCRF-CEM leukemia, 83.7%; in the assay with MOLT-4 leukemia, 122%.
As for `COc1ccc(CNc2nccnn2)cc1`, the growth with SK-MEL-2 melanoma was 108%; in the assay on EKVX NSCLC it was 99.1%; in the assay on SN12C renal, 108%; in the assay on UO-31 renal, 100%; with TK-10 renal, 93.4%; with ACHN renal it was 98%. In addition, the growth was 97.8% with CAKI-1 renal, 90.2% with A498 renal, 114% in the assay with CCRF-CEM leukemia and 47.7% with MOLT-4 leukemia.
As for `NS(=O)(=O)c1ccc(Nc2nc3n[nH]c(Nc4ccccc4)c3c(=O)[nH]2)cc1`, the growth in the assay with SK-MEL-2 melanoma was 101%; with EKVX NSCLC, 107%; with SN12C renal it was 103%; with UO-31 renal, 74.9%; in the assay with TK-10 renal, 106%; in the assay on ACHN renal, 109%. In addition, the growth in the assay with CAKI-1 renal is 88.7%; in the assay on A498 renal, 88.9%; in the assay with CCRF-CEM leukemia, 105%; in the assay on MOLT-4 leukemia, 89.2%.
Consider `COC(/C=C/c1ccc([N+](=O)[O-])cc1)OC`, for which the growth in the assay on SK-MEL-2 melanoma is 99%; in the assay with EKVX NSCLC, 101%; in the assay with SN12C renal, 92.8%; with UO-31 renal it was 93.2%; with TK-10 renal, 103%; with ACHN renal, 107%. Besides, the growth in the assay with CAKI-1 renal is 102%; with A498 renal, 111%; in the assay with CCRF-CEM leukemia it was 39.6%; in the assay on MOLT-4 leukemia, 69.4%.
For the molecule `COc1cc(OC)c(/C=C/C(=O)c2c(OC)cc(OC)cc2OC)c(OC)c1`, the growth in the assay with SK-MEL-2 melanoma was 6.13% (active); with EKVX NSCLC, 38.2%; in the assay on SN12C renal, 22.6%; in the assay with UO-31 renal it was 30.3%; in the assay on TK-10 renal, 46.8%; in the assay on ACHN renal it was 35.9%. The growth with CAKI-1 renal was 7.16% (active); in the assay on A498 renal it was 7.18% (active); in the assay with CCRF-CEM leukemia it was 6.27% (active); with MOLT-4 leukemia, -2.79% (active).
